Test results from PubChem BioAssay AID504453 (The Scripps Research Institute Molecular Screening Center, 2011).
Measured potencies and affinities stand elsewhere. The source made the active and inactive calls. The rule behind the calls is not given here.

molecular target: Peroxisome proliferator-activated receptor gamma (Homo sapiens) (UniProt P37231); test: competitive ligand displacement at PPARg – biochemical, fluorescence polarization, PolarScreen, PPARg partial agonist project, dose response (AID 504453); conditions: PPARg ligand-binding domain, fluorescence polarization competition; series mostly up to 10 µM
Sequence (P37231 232-505 limits assumed): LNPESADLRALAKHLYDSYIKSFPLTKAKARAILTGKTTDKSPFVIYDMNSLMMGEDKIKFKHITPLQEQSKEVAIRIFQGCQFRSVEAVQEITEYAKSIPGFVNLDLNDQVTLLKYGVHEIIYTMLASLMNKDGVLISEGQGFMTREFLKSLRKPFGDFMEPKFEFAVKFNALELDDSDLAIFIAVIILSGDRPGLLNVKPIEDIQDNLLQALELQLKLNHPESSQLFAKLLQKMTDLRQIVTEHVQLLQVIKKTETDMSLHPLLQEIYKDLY

outcome, inactive:
CN1CCN(S(=O)(=O)c2ccc(Sc3nc4ccccc4[nH]3)c3nsnc23)CC1
O=C(C1=C(O)C(=O)N(c2nc3ccc(Cl)cc3s2)C1c1ccco1)c1ccco1 (stereo unspecified)
O=C(CSc1nc(=O)n(CCN2CCOCC2)c2c1CCCC2)Nc1cccc([N+](=O)[O-])c1
COc1ccc2c(c1)c(=O)c(C(=O)c1ccc(F)cc1)cn2CC(=O)Nc1ccc(F)cc1
COc1ccccc1-n1cc(C(=O)c2cc(Cl)ccc2O)cc(C#N)c1=O
COc1ccccc1N1C(=O)C2C(C(=O)c3ccccc3)=NN(c3ccc(C)cc3)C2C1=O (stereo unspecified)
CCOc1ccc(C2c3[nH]c4ccccc4c3CCN2Cc2cccn2-c2ncccn2)cc1 (stereo unspecified)
COc1ccc2c(c1)c(=O)c(C(=O)c1ccc(C)cc1)cn2CC(=O)Nc1ccc(F)cc1
COc1cccc(Cn2nc3c4cc(F)ccc4n(Cc4ccc(F)cc4)cc-3c2=O)c1
Cc1cc(C(=O)CN2C(=O)C(=O)N(Cc3ccccc3)C2=O)c(C)n1-c1ccc2c(c1)OCCO2
O=C(Nc1ccccc1Cl)C(=O)c1cn(CC(=O)N2CCOCC2)c2ccccc12
